Pol beta inh: blocks human DNA polymerase beta activity | actives 1.3% (n = 340,000) | Pol beta primer extension/strand displacement, fluorescence kinetic | Potency, µM (titrated, usually from 114 µM), inactives show top-dose activity change, negative = inhibition, hits mostly inhibitors; further: potency means the concentration at half of the fitted maximal effect; on the % scale 0 is the no-effect control and ±100 the full control effect
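Curves were derived by four-parameter Hill fits of normalized qHTS data. The kinetic fluorescent primer-extension read was taken at 0 and 10 min after 50 nM substrate, following a 15 min room-temperature preincubation of 10 nM enzyme with compounds.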
Pol kappa inh-1: inhibitors of human DNA polymerase kappa; actives 0.53% (n = 400,000); Q9UBT6; AID 588579; purified Pol kappa, fluorescent DNA synthesis assay, 10 min; Potency, µM (top dose mostly 107 µM), inactives show at the highest dose activity, negative = inhibition, hits mostly inhibitors; further: potency means the concentration at half of the fitted maximal effect; on the % scale 0 is the no-effect control and ±100 the full control effect
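10 nM Pol kappa preincubated 15 min at room temperature with compounds, then reaction started with substrate at 50 nM final. Fluorescence read kinetically at 0 and 10 min; buffer-only wells served as negative control.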
PI5P4K alpha inh: PI5P4K alpha (human) kinase inhibition | PI5P4Kalpha enzyme, ADP-Glo luminescence, 60 min; stronger effect = lower value | P48426 | max response, % | actives 1.2% (n = 330,000); active means max response of -50% or lower; inconclusive means between -30% and -50%; inactive means -30% or higher; further: value at the top dose of about 77 µM; on the % scale 0 is the no-effect control and ±100 the full control effect
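Reactions run in 0.038 M HEPES pH 7.4, 0.28 mM EGTA, 0.1% CHAPS and 5% DMSO, with PI5P4Kalpha, substrate, compound and 5 microM ATP final, one hour at room temperature. Readout is ADP-Glo luminescence.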
ALOX12 inh: inhibitors of human 12S-lipoxygenase ALOX12 | P18054 | purified 12hLO, xylenol orange hydroperoxide absorbance | Potency, µM (top dose mostly 108 µM), inactives show at the top dose activity change, negative = inhibition, most hits filed as inhibitors | actives 1.1% (n = 580,000) | AID 1671190; further: potency means the concentration at half of the fitted maximal effect; on the % scale 0 is the no-effect control and ±100 the full control effect
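Purified human 12hLO at 150 nM in 25 mM Hepes, 0.01% Triton X-100, pH 7.0, preincubated 15 min at room temperature with compound. Reaction started with 40 uM arachidonic acid, 30 min at room temperature. Hydroperoxide measured by Fe-xylenol orange, 573/405 nm absorbance ratio.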
POLI inh: blocks human DNA polymerase iota activity; Pol iota fluorescent replication assay, 10 min; actives 1% (n = 390,000); Potency, µM (highest dose often 115 µM), for the others: at the highest dose activity, negative = inhibition, hits mostly inhibitors; Q9UNA4; AID 588590; further: potency means the concentration at half of the fitted maximal effect
Target sequence (Q9UNA4 whole entry, looked up): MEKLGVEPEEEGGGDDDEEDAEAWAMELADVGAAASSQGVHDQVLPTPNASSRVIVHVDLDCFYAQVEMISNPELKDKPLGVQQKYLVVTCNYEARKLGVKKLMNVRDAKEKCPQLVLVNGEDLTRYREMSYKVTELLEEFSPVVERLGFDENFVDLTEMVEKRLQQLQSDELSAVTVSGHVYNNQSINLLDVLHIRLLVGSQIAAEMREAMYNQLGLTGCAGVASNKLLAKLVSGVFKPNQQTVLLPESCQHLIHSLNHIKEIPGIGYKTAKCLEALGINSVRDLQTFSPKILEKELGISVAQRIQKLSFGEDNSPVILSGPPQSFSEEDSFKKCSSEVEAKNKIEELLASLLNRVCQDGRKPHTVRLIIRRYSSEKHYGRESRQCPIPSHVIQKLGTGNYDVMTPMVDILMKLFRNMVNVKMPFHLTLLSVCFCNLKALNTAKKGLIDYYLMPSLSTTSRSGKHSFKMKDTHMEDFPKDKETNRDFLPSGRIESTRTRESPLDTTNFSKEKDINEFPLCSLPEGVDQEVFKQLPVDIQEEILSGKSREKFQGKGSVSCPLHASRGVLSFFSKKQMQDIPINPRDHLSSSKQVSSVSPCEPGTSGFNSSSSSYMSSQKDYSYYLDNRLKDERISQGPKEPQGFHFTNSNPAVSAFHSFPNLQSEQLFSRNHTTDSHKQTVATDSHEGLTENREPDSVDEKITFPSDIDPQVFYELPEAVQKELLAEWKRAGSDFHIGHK
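Pol iota at 10 nM preincubated 15 min with compounds at room temperature; reaction started with fluorescent substrate, 50 nM final. Fluorescence read kinetically at 0 and 10 min; buffer-only wells as negative control.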
Pol eta inh-1: inhibitors of human DNA polymerase eta. recombinant Pol eta, fluorescent DNA replication assay. Potency, µM (doses to about 114 µM), inactives show at the highest dose activity change, negative = inhibition, hits mostly inhibitors. actives 1.2% (n = 390,000). AID 588591; further: potency means the concentration at half of the fitted maximal effect; on the % scale 0 is the no-effect control and ±100 the full control effect
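Fluorescent replication assay: 50 nM final substrate added after a 15 min room-temperature compound preincubation with 10 nM enzyme. Signal taken at 0 min and again at 10 min.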
PGK validate: validation of Trypanosoma brucei phosphoglycerate kinase inhibitors | AID 686980 | Potency, µM (highest dose often 57.5 µM), for the others: at the highest dose activity change, negative = inhibition, hits mostly inhibitors | TbPGK coupled GAPDH assay, Kinase-Glo luminescence | shares compounds with Pol kappa inh-1 | actives 79% (n = 500); further: potency means the concentration at half of the fitted maximal effect; on the % scale 0 is the no-effect control and ±100 the full control effect; nearly all actives have a fitted effect of over 65% in size
Pol iota confirm: Human Pol iota inhibitor confirmatory assay. shares compounds with Pol kappa inh-1. Pol iota primer extension, TAMRA/BHQ fluorescence. Potency, µM, usual class: inhibitors. actives 77% (n = 1,500). AID 720496; further: potency means the concentration at half of the fitted maximal effect
Pol kappa inh-2: confirmation of human DNA polymerase kappa inhibitors | shares compounds with Pol eta inh-1 | purified Pol-kappa, fluorescent strand-displacement substrate | Potency, µM, hits mostly inhibitors | actives 76% (n = 920) | AID 720501; further: potency means the concentration at half of the fitted maximal effect
Pol eta inh-2: confirmation of human DNA polymerase eta inhibitors. AID 720502. Potency, µM, hits mostly inhibitors. Pol eta primer extension, TAMRA/BHQ fluorescence, 10 min. actives 64% (n = 2,600). shares compounds with Pol eta inh-1; further: potency means the concentration at half of the fitted maximal effect
* marks the source's active call; other numbers are inactive results; u = inconclusive; x = no result shown; [ ] = remark or other dose. An excerpt weighted towards active compounds, which were near 2.9% of everything screened. Unless noted, the call rests on the fitted dose curve; in most records, active means well fitted curve in the direction sought with a large enough effect; inconclusive means small, poorly fitted or top-dose-only effect, or another doubt; inactive means no such curve, though single readings can be large; an effect the other way counts as inactive or inconclusive.

SMILES | Pol beta inh | Pol kappa inh-1 | PI5P4K alpha inh | ALOX12 inh | POLI inh | Pol eta inh-1 | Pol iota confirm | Pol kappa inh-2 | Pol eta inh-2 | others
O=C(O)c1ccc(-c2ccc(/C=c3/sc4nc5ccccc5n4c3=O)o2)cc1Cl | 4µM* | 10µM* | -64* | -46% | 3.2µM* | 1.6µM* | 15* | 3* | 6* | PGK validate=12µM*
O=C(Nc1ccc(S(=O)(=O)Nc2nccs2)cc1)c1nn(-c2ccccc2)ccc1=O | u | 2% | u | 11% | -8% | 6.3µM* | 21* | 12* | 24*
O=C(Nc1cc2c(oc1=O)CCCC2=O)c1ccc(Cl)cc1 | 3.5µM* | 18µM* | x | -25% | -98% | 11µM* | 15* | x | 8.5*
CC(C)(Sc1ccc(CCN(CCCCC2CCCCC2)C(=O)NC2CCCCC2)cc1)C(=O)O | u | u | -21 | u | 36% | 89µM* | 42* | 19* | 19*
Cc1cc(C(=O)OCC(=O)c2cccc3ccccc23)c2ccccc2n1 | x | x | x | 21% | x | x | x | x | x
Cc1nc(C#N)c(N2CCN(C(=O)CN(C)C(C)C(C)(C)C)CC2)o1 (centres undefined) | x | x | x | 16% | x | x | x | x | x
O=C(COC(=O)/C=C/c1cccc(F)c1)Nc1ncccn1 | -27% | u | -22 | 10% | 50µM* | 28µM* | 42* | x | 48*
COc1ccc(C(=O)NC2CCN(c3cc(-c4ccc(Cl)cc4)[nH]n3)C2)c(OC)c1 (centres undefined) | x | x | x | 2% | x | x | x | x | x
O=C(Cc1ccsc1)N1CC(Oc2ccccc2-c2nc(-c3ccccc3)no2)C1 | x | x | x | 6% | x | x | x | x | x
CC(=O)Nc1sc2c(c1-c1nc3ccccc3s1)CCN(C(C)C)C2 | 3.5µM* | u | 4 | x | u | u | 19* | 12* | x
C/C(=N\OC(=O)c1c(F)cccc1F)c1ccc(F)cc1F | x | x | x | -4% | x | x | x | x | x
O=C(c1ccc(=O)[nH]c1)N(c1ccccc1)C(CCc1ccccc1)c1nc2ccccc2[nH]1 (centres undefined) | x | x | 3 | -15% | x | x | x | x | x
CCC(Sc1nc2ccsc2c(=O)n1Cc1ccc(C(=O)O)cc1)C(=O)Nc1cc(Cl)ccc1C (centres undefined) | x | x | 1 | -11% | x | u | 67* | 67* | x
C#CCOCCOCCOCCNc1nc(N2CCN(C(=O)[C@H]([C@@H](C)CC)n3cc(CCC(=O)O)nn3)CC2)nc(N2CCN(C(=O)[C@H](C)n3cc(CCCN=C(N)N)nn3)CC2)n1 | -2% | 7% | 3 | -19% | 8% | -8% | x | x | x
CCOc1ccc(NC(=O)C(CC)CC)c2cccnc12 | x | x | x | -22% | x | x | x | x | x
O=C(Nc1ccc2nc(-c3ccc4nc[nH]c4c3)[nH]c2c1)c1cccs1 | 4.5µM* | 35µM* | u | 0% | 1.1µM* | 20µM* | u | x | u
O=C(CSc1nnc(SCc2ccccc2)s1)N/N=C/C=C\c1ccco1 | 7.1µM* | 28µM* | -82* | 18µM* | u | 20µM* | 42* | x | 43*
CCCCC(=O)NC(=S)Nc1cccc(C(=O)O)c1 | 6% | -13% | 7 | -9% | 1% | -23% | x | x | x
O=C(c1ccccc1)c1c2c(cc3sc4ccccc4[n+]13)-c1cccc3cccc-2c13 | 4.5µM* | u | -21 | 32µM* | 10µM* | 22µM* | 17* | x | 24*
COc1ccccc1NC(=O)c1cnc(SCC(=O)N2CCOCC2)n(C)c1=O | 4% | -4%[60.1 µM] | x | 1% | 12% | u | u | x | x
Cc1cccc(OCC(=O)NCCc2nc3ccccc3[nH]2)c1C | 16% | 4% | x | 9% | 11% | -12% | x | x | x
COc1cc(/C=N/NC(=O)c2ccccc2O)ccc1OCC(=O)Nc1ccccc1 | 6.3µM* | 50µM* | -3 | u | 28µM* | 50µM* | 42* | 17* | u
Oc1cc2c(cc1O)[C@H]1c3ccc(O)c(O)c3OC[C@@]1(O)C2 | x | 22µM* | u | u | 7.9µM* | 14µM* | 38* | 24* | 27*
CC(C)Cc1nc(NCCO)c(C#N)c2c1CCCC2 | x | x | x | 0% | x | x | x | x | x
CCc1ccc(C(=O)c2cn(CC(=O)Nc3ccc4c(c3)OCO4)c3ccc(OC)cc3c2=O)cc1 | 10µM* | -22% | x | -23% | u | 45µM* | 21* | 17* | u
SMILES | Pol beta inh | Pol kappa inh-1 | PI5P4K alpha inh | ALOX12 inh | POLI inh | Pol eta inh-1 | Pol iota confirm | Pol kappa inh-2 | Pol eta inh-2 | others
CCc1nnc(NS(=O)(=O)c2ccc(N/C=C\C(=O)c3ccc4ccccc4c3)cc2)s1 | u | -27% | u | -24% | u | 50µM* | u | x | 76*
CCCCCCCCS(=O)CCC(N)=O (centres undefined) | x | x | x | -3% | x | x | x | x | x
CCN(C(=O)c1ccc(Br)o1)C1CCS(=O)(=O)C1 (centres undefined) | x | -8% | 4 | -5% | 54% | -19% | x | x | x
Cc1ccc(S(=O)(=O)N2CCC(C(=O)OC(C)C(=O)N3CCOCC3)CC2)cc1 (centres undefined) | x | -3% | 3 | -21% | 24% | -21% | x | x | x
Cc1ccc(C)c(S(=O)(=O)/N=C2\C=C(NS(=O)(=O)c3ccccc3)C(=O)c3ccccc32)c1 | -7% | -3% | -18 | u | u | u | x | x | u
CC(/C=C/c1ccc(N(C)C)cc1)=N\N=C(/N)SC1CC(=O)N(c2ccc(C(=O)O)cc2)C1=O (centres undefined) | 4% | -14% | -23 | u | 15% | 45µM* | 67* | 42* | u
O=C(CCN1Cc2ccccc2C1)c1ccc2c(c1)OCCO2 | 29% | -4% | x | u | 22% | -5% | x | x | x
CC(C)C(NC(=O)C12CC3CC(CC(C3)C1)C2)C(=O)N/N=C/C1=C(N2CCOCC2)C(=C\c2cccc([N+](=O)[O-])c2)/CC1 (centres undefined) | -22% | -2% | 3 | -24% | 21% | -12% | x | x | x
COc1cc(/C=N/NC(=O)c2cc(-c3cccn3C)n[nH]2)cc(OC)c1OC | u | u | x | -30% | 3.5µM* | 28µM* | u | 19* | 27*
O=C(O)c1ccccc1NS(=O)(=O)c1ccc(NNC(=S)Nc2ccc(OC(F)F)cc2)c([N+](=O)[O-])c1 | 89µM* | u | -82* | 3.5µM* | u | 25µM* | 75* | x | 76*
